Records with an inconclusive call do not appear. A call without a number means that no potency is given here. Activity calls are given as the source filed them. Unless noted, calls follow the shape of the dose curve; as a rule, active = well fitted curve in the direction sought with a large enough effect; inconclusive = small, poorly fitted or top-dose-only effect, or another doubt; inactive = no such curve, though single readings can be large or run the other way.
molecular target: 3',5'-cyclic-AMP phosphodiesterase 4B (Homo sapiens) (UniProt Q07343); assay: qHTS Assay for Inhibitors of PDE-IV (AID 607; active = well fitted activation curve with a large enough effect in the main read-out, with a control signal flat, not every such curve was filed as active); conditions: HEK293 ACTOne CNG channel cells, membrane potential fluorescence; series mostly up to 22.9 µM
Sequence (Q07343 whole entry, looked up): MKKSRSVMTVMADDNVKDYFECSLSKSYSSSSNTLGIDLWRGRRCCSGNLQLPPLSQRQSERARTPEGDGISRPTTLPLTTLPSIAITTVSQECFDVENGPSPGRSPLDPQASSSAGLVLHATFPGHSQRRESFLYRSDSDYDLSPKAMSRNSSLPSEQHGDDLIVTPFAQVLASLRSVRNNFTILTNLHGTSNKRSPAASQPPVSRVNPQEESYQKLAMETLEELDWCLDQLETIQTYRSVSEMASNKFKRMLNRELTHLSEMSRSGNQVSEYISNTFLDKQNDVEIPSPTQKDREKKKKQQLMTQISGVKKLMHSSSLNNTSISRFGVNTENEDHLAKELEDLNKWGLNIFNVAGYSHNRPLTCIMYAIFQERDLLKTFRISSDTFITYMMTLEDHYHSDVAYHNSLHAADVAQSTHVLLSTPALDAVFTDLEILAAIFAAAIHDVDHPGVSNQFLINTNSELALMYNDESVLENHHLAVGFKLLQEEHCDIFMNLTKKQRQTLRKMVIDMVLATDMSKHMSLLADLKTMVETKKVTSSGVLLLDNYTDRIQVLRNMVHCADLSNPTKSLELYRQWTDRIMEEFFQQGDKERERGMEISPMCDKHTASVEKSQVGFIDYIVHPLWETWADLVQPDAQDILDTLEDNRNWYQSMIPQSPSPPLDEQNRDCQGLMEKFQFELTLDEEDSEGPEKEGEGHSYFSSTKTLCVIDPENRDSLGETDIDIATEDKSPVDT
How it was run: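 Live HEK293 cells with a modified cyclic nucleotide-gated (CNG) channel report intracellular cAMP via membrane-potential dye fluorescence (ex 535/em 590 nm). Endogenous PDE-IV was targeted. Compounds were tested at up to 22.9 uM final; RO 20-1724 100 uM served as control.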

| SMILES | outcome |
| --- | --- |
| CCCC/C=C/C(NC(=O)CCc1ccccc1)c1ccccc1 (stereo not drawn) | inactive |
| COC(=O)[C@@]1(Cc2ccc(F)cc2)[C@H]2c3cc(C(=O)N(C)C)n(Cc4ccccc4)c3C[C@H]2CN1C(=O)c1ccccc1 | inactive |
| COC(=O)[C@@]1(Cc2ccc(OC)cc2)[C@H]2c3cc(C(=O)N4CCCC4)n(CCc4ccccn4)c3C[C@H]2CN1C(=O)c1ccccc1 | inactive |
| COC(=O)[C@@]1(Cc2ccc(OC)cc2)[C@H]2c3cc(C(=O)N4CCCC4)n(Cc4ccc(C)o4)c3C[C@H]2CN1C(=O)c1ccccc1 | inactive |
| CCCC/C=C/C(NC(=O)OCc1ccccc1Cl)c1ccccc1 (stereo not drawn) | inactive |
| COC(=O)[C@@]1(Cc2ccc(OC)cc2)[C@H]2c3cc(C(=O)N(C)C)n(Cc4ccc(C)c(F)c4F)c3C[C@H]2CN1C(=O)c1ccccc1 | inactive |
| COC(=O)[C@@]1(Cc2ccc(F)cc2)[C@H]2c3cc(C(=O)N(C)C)n(CC4CC4)c3C[C@H]2CN1C(=O)c1ccccc1 | inactive |
| CCC/C=C(\CCC)C(NC(=O)CCc1ccccc1)c1ccc(C(F)(F)F)cc1 (stereo not drawn) | inactive |
| COC(=O)[C@H]1[C@@H]2C[C@H]3c4[nH]c5ccccc5c4CCN3C[C@@H]2CC[C@@H]1O | inactive |
| COC(=O)[C@@]1(Cc2ccc(OC)cc2)[C@H]2c3cc(C(=O)N4CCCC4)n(CCCNc4ncc(C(F)(F)F)cc4Cl)c3C[C@H]2CN1C(=O)c1ccccc1 | inactive |
| COC(=O)[C@@]1(Cc2ccc(OC)cc2)[C@H]2c3cc(C(=O)N(C)C)n(Cc4ccccc4)c3C[C@H]2CN1C(=O)c1ccccc1 | inactive |

test system: not listed separately; assay: qHTS for Inhibitors of the vitamin D receptor (VDR): Hit Validation using a Texas Red Assay (AID 602201); conditions: VDR coregulator binding, Texas Red fluorescence polarization, agonist-bound VDR ligand-binding domain; series mostly up to 57.1 µM; also: potency is read from the fitted curve at half-maximal effect
How it was run: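 Fluorescence polarization (Ex 595/Em 615 nm) of Texas Red (7 nM) with 1.5 uM VDR-LBD and LG19078 (final concentrations). Compounds were incubated for 2 hours at room temperature.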

| SMILES | Potency |
| --- | --- |
| CN(C)c1ccc(C(=S)N2CCN(c3ccc([N+](=O)[O-])cc3)CC2)cc1 | inactive |
| c1ccc(-c2ccc(C3=Nn4c(Cn5nnc6ccccc65)nnc4SC3)cc2)cc1 | 22.4 µM (active) |
| Oc1ccc(N=C/C=C/c2cccc(Br)c2)cc1-c1nc2ccccc2s1 | 15.8 µM (active) |
| COc1cccc(C(=O)Oc2ccccc2/C=C\C(=O)c2cc3ccccc3o2)c1 | 3.16 µM (active) |
| C=CCOc1c(Br)cc(/C=C2/C(=O)ON=C2C)cc1OC | inactive |
| CNc1ccc(Br)cc(C(=O)/C=C/c2cccc(Cl)c2Cl)c1=O | 3.55 µM (active) |
| COc1ccc(C(=O)c2coc3c2C(=O)C(=O)c2ccccc2-3)cc1 | 5.62 µM (active) |
| O=C1C(=O)c2c(C(=O)c3ccccc3)coc2-c2ccccc21 | inactive |
| CC(=O)Nc1cccc(C(=O)/C=C/c2ccc(Br)cc2)c1 | 5.62 µM (active) |
| O=C1/C(=C/c2cccnc2)CCC/C1=C\c1cccnc1 | 31.6 µM (active) |
| O=C1/C(=C/c2cccc([N+](=O)[O-])c2)CCc2ccccc21 | 31.6 µM (active) |
| O=S1(=O)C=C(Sc2nnc(-c3ccccc3)o2)c2ccccc21 | 3.16 µM (active) |
| O=[N+]([O-])c1c(NCCCO)cc(Sc2ccc(Cl)cc2)c2nonc12 | 15.8 µM (active) |
| NC(=O)COc1ccc(/C=C2\C(=O)ON=C2c2ccccc2)cc1 | 25.1 µM (active) |
| O=C(/C=C/c1cccc([N+](=O)[O-])c1)c1ccc2c(c1)OCCO2 | 14.1 µM (active) |
| COc1ccc(OC)c(-c2c3cc(O)c(=O)cc-3oc3cc(O)c(O)cc23)c1 | 8.91 µM (active) |
| O=C(/C=C/c1ccccc1F)c1cccc([N+](=O)[O-])c1 | 3.16 µM (active) |

— PubChem BioAssay (NCATS)
